# Measured values: PubChem BioAssay AID589 (National Center for Advancing Translational Sciences (NCATS), 2007)
# Among all 59,000 compounds or so, about 6,200 (11%) were called active. About 9% were inconclusive and are not listed. Cut-off read from the data, not from the text of the source: active = max dye-equivalent concentration above about 10 nM; inconclusive = mostly about 1.1 nM to 9.6 nM; inactive = weaker than that. Many of the other results were omitted from the sample, so actives are more common in it than they were.
# Assay: qHTS Assay for Spectroscopic Profiling in 4-MU Spectral Region
# Settings: compound autofluorescence, 340/450 nm, 4-MU equivalents; stronger effect = higher value
# How it was run: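 Intrinsic fluorescence at 340/450 nm (ex/em) was read after 15 min at room temperature in pH 8.0, 100 mM Tris. Each compound concentration expressed as 4-MU-equivalent concentration from a six-point 4-MU standard series on each plate.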
row,SMILES,max dye-equivalent concentration
1,N#Cc1c2c(c(N3CCN(CCO)CC3)n3c1nc1ccccc13)CCCC2,26 nM (active)
2,COCC(C)NC(=O)c1ccc(Cl)c(Cl)c1 (stereo unspecified),inactive
3,COc1ccc(-c2nc3n(c2Br)CCC3)cc1,inactive
4,CCS(=O)(=O)N1CCCC(C(=O)NCc2ccc(C)cc2)C1 (stereo unspecified),inactive
5,C[N+]1(CCN=C=NC2CCCCC2)CCOCC1,inactive
6,COc1ccc(N2CCN(C(c3cc4ccc(C)cc4[nH]c3=O)c3nnnn3C3CCCC3)CC2)cc1 (stereo unspecified),inactive
7,CNc1nc(-c2ccccc2OC)nc2ccccc12,inactive
8,COC(=O)C1=C(C)NC(=O)NC1/C=C/c1ccccc1 (stereo unspecified),inactive
9,Cc1c(C(=O)NCCN2CCOCC2)sc2nc(-c3ccc(F)cc3)cn12,inactive
10,CCc1c(C)nc2ncnn2c1N1CCC(C(=O)NCc2ccc3c(c2)OCO3)CC1,inactive
11,O=C(NC1CCCCC1)N1CCc2[nH]c3ccccc3c2C1,inactive
12,Cc1cccc(N)c1SC1CCCCC1O (stereo unspecified),inactive
13,CCCC(=O)Nc1c(O)c2ccccc2[nH]c1=O,inactive
14,CC1CCCCC1NC(=O)CSc1nnc(N)s1 (stereo unspecified),inactive
15,Cc1nn(C)c(C)c1S(=O)(=O)N1CCc2ccccc21,inactive
16,Cn1c(=O)c2c(nc(N3CCCCCC3)n2CC(=O)c2ccc(Br)cc2)n(C)c1=O,inactive
17,CCc1c(C)nc(N)n2c(SCC(=O)N3CCN(c4ccccc4)CC3)nnc12,inactive
18,O=C(NCc1ccco1)c1cnn2c(C(F)(F)F)cc(-c3ccco3)nc12,260 nM (active)
19,Fc1ccccc1OCCSc1nc2ccccc2o1,inactive

row,SMILES,max dye-equivalent concentration
1,OCCCN1c2ccccc2Nc2nnc(-c3ccccc3)cc21,94 nM (active)
2,CC(C)(C)C(=O)CCN1C(=O)C2(OCCO2)c2ccccc21,inactive
3,CCOC(=O)c1cc(-c2ccc(Cl)s2)nc2c1c(C)nn2C,180 nM (active)
4,Cn1c(=S)c2[nH]c(SCCCc3ccccc3)nc2n(C)c1=O,13 nM (active)
5,N#C/C(=C1\CCCN1)c1nc(-c2ccccc2)cs1,inactive
6,CCCNS(=O)(=O)c1ccc(CCC(=O)NCc2cccnc2)cc1,inactive
7,O=C(NCc1ccco1)c1cc(-c2cccnc2)nc2ccc(Cl)cc12,inactive
8,COc1ccc(C(=O)N(Cc2ccc(N(C)C)cc2)C2CCS(=O)(=O)C2)cc1 (stereo unspecified),inactive
9,CC1(C)NC(=O)N(CCOc2cccc(Oc3ccccc3)c2)C1=O,inactive
10,COc1ccc(C(=O)N2CCC3(CCCN(C(c4ccccc4)c4ccccc4)C3)CC2)cc1,inactive
11,CCCc1nc(-c2ccccc2O)n(-c2ccccc2)n1,inactive
12,Cc1ccc2cccc(O)c2[n+]1[O-],17 nM (active)
13,CCOC(=O)c1[nH]c2ccc(C)cc2c1N=C(C)N(C)C,31 nM (active)
14,C=CCN(c1ccc(C(N)=O)cc1)S(C)(=O)=O,inactive
15,O=c1[nH]c(-c2cccs2)nc2ccccc12,inactive
16,CC(C)(C)NCC[C@@H](O)c1cc(C(F)(F)F)nc2c(C(F)(F)F)cccc12,inactive
17,CCOC(=O)c1c(NC(=O)c2cccs2)sc(C)c1C,190 nM (active)
18,CCOC(=O)c1c(NC(=O)CSc2nnc(C)c(=O)[nH]2)sc2c1CCC2,inactive
19,CCc1c(C)c2c(C)[nH]nc2oc1=O,inactive

row,SMILES,max dye-equivalent concentration
1,COc1ccc(CCn2c(-c3ccco3)nc3nc4ccccc4nc32)cc1OC,40 nM (active)
2,COc1ccc(-c2noc(CN(C)S(=O)(=O)c3ccc(C)cc3)n2)cc1,inactive
3,O=C(CN(CC1CCCO1)C(=O)CNS(=O)(=O)c1ccccc1)NCc1ccccc1 (stereo unspecified),inactive
4,Cc1ccc(-n2nc3cc(Cl)c(NC(=O)c4ccco4)cc3n2)cc1,54 nM (active)
5,NCC(=O)[C@@H](O)[C@H](O)[C@H](O)CO,inactive
6,COc1ccccc1CNc1nc(-c2c(C)noc2C)nc2ccccc12,inactive
7,COc1ccc(-c2nnc(SCC(=O)c3ccco3)n2-c2ccccc2)cc1,inactive
8,Cc1ccc(C)c(N(CC(=O)NCc2ccco2)C(=O)CCC(=O)Nc2ccccn2)c1,inactive
9,CCCC(NC(=O)c1ccccc1)c1nc2ccccc2n1Cc1ccc(C(=O)OC)o1 (stereo unspecified),inactive
10,Cc1cc(C)n(-c2nc(SCC(=O)N3CCCC3)c3c4c(sc3n2)CCCC4)n1,inactive
11,O=C(Nc1nc2ccc(S(=O)(=O)N3CCCC3)cc2s1)C1CCCO1 (stereo unspecified),inactive
12,Cc1ccsc1C(=O)OCC(=O)c1cc2ccccc2o1,inactive
13,Cn1c(COc2ccc(Cl)cc2)nc2ccccc2c1=O,inactive
14,Cc1cnc(CNc2ncncc2-c2ccccc2Cl)cn1,inactive
15,O=C(CN1CCOCC1)N1CCCc2c1c(=O)oc1ccc(OCc3ccccc3)cc21,45 nM (active)
16,CCC(=O)Nc1nc(OC)cc(OC)n1,inactive
17,Cc1ccccc1Nc1nnc(C)c(=O)[nH]1,inactive
18,CCN(C(=O)CSc1ncn[nH]1)c1cccc2ccccc12,inactive
